Source: PubChem BioAssay (NCATS)
Results filed as inconclusive are left out. The source made the active and inactive calls. Unless noted, calls come from the whole dose curve.

Assays:
[1] = Primary qHTS for inhibitors of SARS-S pseudo-typed particle cell entry (AID 1479145); conditions: outcome: dose series up to 57.1 µM unless noted; note: nearly all actives have a fitted effect of over 45% in size; note: potency is the fitted concentration of half-maximal effect; for activity change, negative = inhibition: % is set by controls: 0 for no effect and ±100 for the full control effect
[2] = Primary qHTS for Huh7 cytotoxicity: counterscreen for inhibitors of MERS-S pseudotyped particle cell entry (AID 1479147); conditions: outcome: dose series up to 57.1 µM unless noted; note: potency is the fitted concentration of half-maximal effect; for activity change, negative = cytotoxicity: % is set by controls: 0 for no effect and ±100 for the full control effect
[3] = Primary qHTS for inhibitors of MERS-S pseudo-typed particle cell entry (AID 1479149); conditions: outcome: dose series up to 57.1 µM unless noted; note: nearly all actives have a fitted effect of over 60% in size; note: potency is the fitted concentration of half-maximal effect; for activity change, negative = inhibition: % is set by controls: 0 for no effect and ±100 for the full control effect
[4] = Primary qHTS to identify inhibitors of SARS-CoV-2 cell entry (AID 1645846); conditions: SARS-CoV-2 pseudovirus cell entry assay, luminescence; activity change, negative = inhibition: at 57.1 µM (top of the series) unless noted; note: nearly all actives have a fitted effect of over 45% in size; note: potency is the fitted concentration of half-maximal effect
How it was run: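 Inhibition of spike-mediated entry was scored in human ACE2-transfected Expi293F cells. Particles were MLV-pseudotyped with Wuhan-Hu-1 S carrying a 19-aa C-terminal deletion; signal was luciferase after two days, scaled between spike PP and fusion-protein-free PP.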

[5] = Primary qHTS for Vero E6 cytotoxicity: counterscreen for inhibitors of SARS-S pseudo-typed particle cell entry (AID 1479150); conditions: outcome: dose series up to 57.1 µM unless noted; for activity change, negative = cytotoxicity: % is set by controls: 0 for no effect and ±100 for the full control effect
[6] = Cytotoxicity counterscreen for inhibitors of SARS-CoV-2 cell entry (AID 1645845); conditions: outcome: dose series up to 57.1 µM unless noted; note: nearly all actives have a fitted effect of over 50% in size
How it was run: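 After a 15 min room-temperature ATPLite 1step step, luminescence reflected ATP remaining in HEK293-ACE2 cells exposed to compound for 1 h plus 48 h at 37 C, with percent activity set by cell and no-cell controls.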

[7] = KB-8-5-11 P-gp reporter qHTS against the NCATS DSHEA and TCM libraries (AID 1919977; active = well fitted curve in the direction sought with a large enough effect; an effect the other way counts as inactive or inconclusive; note: 0% is about no effect)
How it was run: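 KB-8-5-11, 500 cells/well, DMEM/10% FBS without colchicine; 4 h attach; cpd titrations, 72 h, 37C/5% CO2; CellTiter-Glo, 30 min RT, luminescence.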

[8] = biological target: Glutathione peroxidase 1 (Homo sapiens) (UniProt P07203); assay: Primary qHTS Assay for Inhibitors of Recombinant Selenoprotein Glutathione Peroxidase 1 (GPX1) (AID 1845191; active = well fitted curve in the direction sought with a large enough effect; an effect the other way counts as inactive or inconclusive; note: % is set by controls: 0 for no effect and ±100 for the full control effect; nearly all actives have a fitted effect of over 65% in size)
How it was run: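 GPX1 10 nM, GR 100 nM, GSH 1 mM, NADPH 0.5 mM, CHP 0.5 mM (final). 30-min cpd preincubation, RT. Ex340/Em450 read t=0, t=15 min.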

[9] = biological target: Phospholipid hydroperoxide glutathione peroxidase GPX4 (Homo sapiens) (UniProt P36969); assay: Primary qHTS Assay for Inhibitors of Recombinant Selenoprotein Glutathione Peroxidase 4 (GPX4) (AID 1845192; active = well fitted curve in the direction sought with a large enough effect; an effect the other way counts as inactive or inconclusive; note: % is set by controls: 0 for no effect and ±100 for the full control effect; nearly all actives have a fitted effect of over 65% in size)
How it was run: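 qHTS, GR-coupled: GPX4 200 nM + cpd 30 min RT → GSH 1 mM, NADPH 0.5 mM, GR 100 nM → CHP 0.5 mM start; fluor 340/450 at t0 and t15 min; no-enzyme wells as control.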

[10] = biological target: Peroxisome proliferator-activated receptor delta (Homo sapiens) (UniProt Q03181); assay: qHTS assay for small molecule agonists of peroxisome proliferator-activated receptor delta signaling (AID 588534);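 note: 0% = DMSO basal wells and 100% = positive control agonist at 10 µM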
How it was run: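 Titration series tested in agonist mode on beta-lactamase reporter cells; 18 hrs at 37 C after a 5 hr pre-incubation. Readout: CCF4 fluorescence, 2 hrs RT. Hill equation gives EC50 and maximal response.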

[11] = biological target: Thyroid hormone receptor beta (Homo sapiens) (UniProt P10828); assay: qHTS assay for small molecule agonists of thyroid hormone receptor beta signaling (AID 588545)
How it was run: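 In this cell-based screen, titrated compounds act on HEK 293 cells held in medium with 2% charcoal/dextran FBS, NEAA and pyruvate for 18 hrs at 37 C. Responses are expressed relative to T3 (10 nM) as 100% and basal DMSO as 0%.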

[12] = qHTS assay for small molecule agonists of the antioxidant response element (ARE) signaling pathway (AID 651741; active = well fitted activation curve with a large enough effect in the signal ratio; the % refers to the signal ratio; note: % of control where 0% means no effect)
How it was run: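 Beta-lactamase reporter expression driven by the antioxidant response element in HepG2 cells was detected by fluorescence with LiveBLAzer B/G FRET substrate (2 h, room temperature) following 16 h compound treatment at 37 C.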

[13] = biological target: Cytochrome P450 2D6 (Homo sapiens) (UniProt P10635); assay: Cytochrome P450 family 2 subfamily D member 6 (CYP2D6) small molecule antagonists: luciferase biochemical (cell-free) qHTS assay (AID 1645840; active = well fitted curve in the direction sought with a large enough effect in the repeat runs; an effect the other way counts as inactive or inconclusive; note: potency is the fitted concentration of half-maximal effect; nearly all actives have a fitted effect of over 55% in size)
How it was run: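 P450-Glo CYP2D6 system: proluciferin substrate converted by enzyme to luciferin, read by luminescence proportional to activity. Enzyme-substrate mix with compound 10 min at room temperature, then NADPH regeneration 1 h before detection reagent.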

[14] = biological target: Cytochrome P450 2C9 (Homo sapiens) (UniProt P11712); assay: Cytochrome P450 family 2 subfamily C member 9 (CYP2C9) small molecule antagonists: luciferase biochemical (cell-free) qHTS assay (AID 1645842; active = well fitted curve in the direction sought with a large enough effect in the repeat runs; an effect the other way counts as inactive or inconclusive; note: potency is the fitted concentration of half-maximal effect; nearly all actives have a fitted effect of over 55% in size)
How it was run: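 P450-Glo CYP2C9 system: proluciferin substrate with enzyme in mix containing 0.4% BSA, 10 min at room temperature, then NADPH regeneration solution added and incubated 1 h at 37C. Detection reagent stopped reaction; luminescence read after 20 min as RLU.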

Chain of Peroxisome proliferator-activated receptor delta (Homo sapiens) (Q03181 whole entry, looked up): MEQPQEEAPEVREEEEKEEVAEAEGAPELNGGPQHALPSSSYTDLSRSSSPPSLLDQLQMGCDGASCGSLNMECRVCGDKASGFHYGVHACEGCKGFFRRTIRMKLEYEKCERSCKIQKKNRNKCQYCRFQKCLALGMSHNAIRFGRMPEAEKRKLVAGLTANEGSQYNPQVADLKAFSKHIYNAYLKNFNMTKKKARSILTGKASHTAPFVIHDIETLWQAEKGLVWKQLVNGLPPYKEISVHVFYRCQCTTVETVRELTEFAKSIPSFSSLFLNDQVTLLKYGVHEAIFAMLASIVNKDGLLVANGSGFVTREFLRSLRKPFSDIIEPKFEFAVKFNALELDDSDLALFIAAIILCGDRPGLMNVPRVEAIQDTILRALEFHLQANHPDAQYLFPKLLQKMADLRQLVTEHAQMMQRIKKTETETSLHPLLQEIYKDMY
Chain of Glutathione peroxidase 1 (Homo sapiens) (P07203 whole entry, looked up): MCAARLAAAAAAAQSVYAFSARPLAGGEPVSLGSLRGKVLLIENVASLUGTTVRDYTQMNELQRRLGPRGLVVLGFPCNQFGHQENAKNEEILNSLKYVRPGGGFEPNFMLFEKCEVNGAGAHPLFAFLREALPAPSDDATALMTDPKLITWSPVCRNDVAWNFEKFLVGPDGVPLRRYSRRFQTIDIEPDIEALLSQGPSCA
Chain of Cytochrome P450 2C9 (Homo sapiens) (P11712 whole entry, looked up): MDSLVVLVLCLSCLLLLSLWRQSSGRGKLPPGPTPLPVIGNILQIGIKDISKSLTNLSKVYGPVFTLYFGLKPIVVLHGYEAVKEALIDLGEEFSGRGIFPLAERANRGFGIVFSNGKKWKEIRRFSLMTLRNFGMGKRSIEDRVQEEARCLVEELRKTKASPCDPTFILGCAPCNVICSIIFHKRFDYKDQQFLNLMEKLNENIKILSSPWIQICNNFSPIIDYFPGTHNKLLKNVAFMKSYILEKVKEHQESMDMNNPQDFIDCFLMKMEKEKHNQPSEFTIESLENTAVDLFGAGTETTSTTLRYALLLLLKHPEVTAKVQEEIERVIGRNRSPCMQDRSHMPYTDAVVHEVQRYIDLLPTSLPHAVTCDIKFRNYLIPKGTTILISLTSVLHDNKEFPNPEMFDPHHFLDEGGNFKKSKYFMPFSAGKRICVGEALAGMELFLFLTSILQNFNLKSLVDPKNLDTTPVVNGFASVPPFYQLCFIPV
Chain of Cytochrome P450 2D6 (Homo sapiens) (P10635 whole entry, looked up): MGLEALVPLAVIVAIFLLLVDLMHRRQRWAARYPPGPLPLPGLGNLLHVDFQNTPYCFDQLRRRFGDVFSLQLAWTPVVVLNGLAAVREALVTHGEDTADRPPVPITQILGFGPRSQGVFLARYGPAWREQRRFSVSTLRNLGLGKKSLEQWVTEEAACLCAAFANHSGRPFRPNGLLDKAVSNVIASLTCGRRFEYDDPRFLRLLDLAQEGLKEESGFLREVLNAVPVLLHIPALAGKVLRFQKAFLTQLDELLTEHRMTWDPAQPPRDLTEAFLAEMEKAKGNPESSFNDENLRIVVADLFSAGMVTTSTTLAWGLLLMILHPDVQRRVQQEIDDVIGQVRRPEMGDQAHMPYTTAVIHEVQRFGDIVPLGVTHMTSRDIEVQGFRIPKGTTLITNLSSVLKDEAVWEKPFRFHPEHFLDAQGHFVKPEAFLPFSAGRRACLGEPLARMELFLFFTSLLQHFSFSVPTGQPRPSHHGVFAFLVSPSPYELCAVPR
Chain of Phospholipid hydroperoxide glutathione peroxidase GPX4 (Homo sapiens) (P36969 whole entry, looked up): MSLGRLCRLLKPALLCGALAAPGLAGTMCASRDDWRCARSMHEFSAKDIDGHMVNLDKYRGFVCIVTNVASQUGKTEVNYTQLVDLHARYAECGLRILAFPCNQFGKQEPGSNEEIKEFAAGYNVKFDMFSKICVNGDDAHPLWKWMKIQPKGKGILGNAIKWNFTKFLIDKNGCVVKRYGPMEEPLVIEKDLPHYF
Chain of Thyroid hormone receptor beta (Homo sapiens) (P10828 whole entry, looked up): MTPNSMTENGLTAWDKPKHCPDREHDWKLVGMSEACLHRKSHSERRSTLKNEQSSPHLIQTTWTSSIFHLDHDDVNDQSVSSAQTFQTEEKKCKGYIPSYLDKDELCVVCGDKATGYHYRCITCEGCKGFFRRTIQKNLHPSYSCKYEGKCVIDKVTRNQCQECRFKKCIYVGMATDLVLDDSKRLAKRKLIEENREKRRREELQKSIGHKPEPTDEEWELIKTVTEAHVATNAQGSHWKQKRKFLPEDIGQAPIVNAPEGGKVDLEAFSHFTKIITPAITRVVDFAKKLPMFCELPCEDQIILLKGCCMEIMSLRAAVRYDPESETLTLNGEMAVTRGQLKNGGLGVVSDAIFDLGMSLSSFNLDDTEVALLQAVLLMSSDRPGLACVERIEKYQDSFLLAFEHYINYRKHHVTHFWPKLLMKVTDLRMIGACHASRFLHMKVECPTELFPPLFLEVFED

CC(C)=C/C(C)=N\Nc1nncc2ccccc12
inactive: Potency [1] | Potency [2] | Potency [3] | Potency [4]

CCCCC(=O)O
inactive: Potency [1] | Potency [2] | Potency [3] | Potency [5]
-20.8%: activity change, negative = inhibition [4]

O=C(/C=C/c1cccc(S(=O)(=O)Nc2ccccc2)c1)NO
inactive: Potency [2] | Potency [3]
active: Potency [1] 10 µM
-13.6%: activity change, negative = inhibition [4]

CCCCCC/C=C\CCCCCCCC(=O)O
inactive: Potency [1] | Potency [2] | Potency [3] | Potency [6] | Potency [7]

O=C(O)[C@H](O)[C@@H](O)[C@H](O)[C@H](O)CO
inactive: Potency [1] | Potency [2] | Potency [3] | Potency [5] | Potency [4]

O=C(NNCS(=O)(=O)O)c1ccncc1
-23.7%: activity change, negative = inhibition [4]
inactive: Potency [1] | Potency [2] | Potency [3] | Potency [6]

CCOC(=O)CCC(=O)O[C@H]1[C@H](O[C@@H]2[C@@H](C)[C@H](O[C@H]3C[C@@](C)(OC)[C@@H](O)[C@H](C)O3)[C@@H](C)C(=O)O[C@H](CC)[C@@](C)(O)[C@H](O)[C@@H](C)C(=O)[C@H](C)CC2(C)O)O[C@H](C)C[C@@H]1N(C)C (stereo partly drawn)
inactive: Potency [1] | Potency [2] | Potency [3] | Potency [5]
-2.45%: activity change, negative = inhibition [4]

CC[N+]1(C)C2CC(OC(=O)[C@H](CO)c3ccccc3)CC1[C@@H]1O[C@H]21 (stereo partly drawn)
inactive: Potency [1] | Potency [2] | Potency [3] | Potency [5] | Potency [8] | Potency [9]
-33.5%: activity change, negative = inhibition [4]

C#C[C@]1(O)CC[C@@H]2[C@@H]3CCC4=CCCC[C@@H]4[C@H]3C(=C)C[C@@]21CC
inactive: Potency [1] | Potency [2] | Potency [3] | Potency [5]
3.84%: activity change, negative = inhibition [4]

COC(=O)N[C@H](C(=O)N1CC2(CC2)C[C@H]1c1ncc(-c2ccc3c(c2)C(F)(F)c2cc(-c4ccc5nc([C@@H]6[C@H]7CC[C@H](C7)N6C(=O)[C@@H](NC(=O)OC)C(C)C)[nH]c5c4)ccc2-3)[nH]1)C(C)C
inactive: Potency [1] | Potency [2] | Potency [5]

C=C1/C(=C/C=C2\CCC[C@]3(C)[C@@H]([C@H](C)CCCC(O)(C(F)(F)F)C(F)(F)F)CC[C@@H]23)C[C@@H](O)C[C@@H]1O
inactive: Potency [1] | Potency [2] | Potency [5]

O=P(O)(O)OC(Cn1cncn1)(Cn1cncn1)c1ccc(F)cc1F
-20.2%: activity change, negative = inhibition [4]
inactive: Potency [1] | Potency [2] | Potency [3] | Potency [5]

CC(=O)OCC(=O)[C@@]1(O)CC[C@H]2[C@@H]3C[C@H](C)C4=CC(=O)C=C[C@]4(C)[C@H]3[C@@H](O)C[C@@]21C
inactive: Potency [1] | Potency [2] | Potency [3] | Potency [6]

Cc1oc(=O)oc1COC(=O)N1CC[C@@H](N2CC/C(=C\C3=C(C(=O)O)N4C(=O)[C@@H](NC(=O)/C(=N/O)c5nsc(N)n5)[C@H]4SC3)C2=O)C1
-27.9%: activity change, negative = inhibition [4]
inactive: Potency [1] | Potency [2] | Potency [3] | Potency [5]

CC(=O)[O][Al][O]C(C)=O
-37.2% [at 11.3 µM]: activity change, negative = inhibition [4]
inactive: activity change, negative = inhibition [1] -39.3% [at 11.4 µM] | outcome [2] inactive [at 11.4 µM] | outcome [3] inactive [at 11.4 µM] | activity change, negative = cytotoxicity [5] -2.68% [at 11.4 µM]

C=Cc1ccccc1
inactive: outcome [10] | outcome [11] | Potency [12] | Potency [1] | Potency [2] | Potency [3] | Potency [5]
-16.9%: activity change, negative = inhibition [4]

CCCCCCCCCCCC[n+]1ccc2ccccc2c1
inactive: Potency [2]
active: Potency [1] 2.82 µM | Potency [3] 5.62 µM | Potency [4] 3.16 µM

CC(=O)O[C@H]1CC[C@@]2(C)C(=CC[C@H]3[C@@H]4CC[C@H](C(C)=O)[C@@]4(C)CC[C@@H]32)C1
-16.3%: activity change, negative = inhibition [4]
inactive: Potency [1] | Potency [2] | Potency [3] | Potency [5]

CC(C=CC1=C(C)CCCC1(C)C)=CC=CC(C)=CC(=O)Oc1c(C)c(C)c2c(c1C)CC[C@@](C)(CCC[C@H](C)CCC[C@H](C)CCCC(C)C)O2
inactive: activity change, negative = inhibition [1] -3.62% [at 5.34 µM] | activity change, negative = cytotoxicity [2] -9.73% [at 5.34 µM] | outcome [3] inactive [at 5.34 µM] | activity change, negative = cytotoxicity [5] -3.15% [at 5.34 µM] | outcome [4] inactive [at 5.25 µM]

Cn1c(=O)cc(N2CCCC(N)C2)n(Cc2ccccc2C#N)c1=O (stereo not drawn)
inactive: Potency [1] | Potency [2] | Potency [3] | Potency [5]
-28.9%: activity change, negative = inhibition [4]

CC(C)(O)CNc1nc(Nc2ccnc(C(F)(F)F)c2)nc(-c2cccc(C(F)(F)F)n2)n1
inactive: Potency [1] | Potency [2] | Potency [5]

CN(CC(=O)N1CCOCC1)Cc1c(Cl)cccc1NC(=O)c1ccccc1
-38.4%: activity change, negative = inhibition [4]
inactive: Potency [1] | Potency [2] | Potency [3] | Potency [5]

C[Si](C)(C)O[Si](C)(C)O[Si](C)(C)C
inactive: outcome [10] | Potency [1] | Potency [2] | Potency [3] | Potency [5]
-16.4% [at 114 µM]: activity change, negative = inhibition [4]

CCCCC(=O)O[C@]1(C(=O)COC(C)=O)CC[C@H]2[C@@H]3CCC4=CC(=O)C=C[C@]4(C)[C@H]3[C@@H](O)C[C@@]21C
-22.7%: activity change, negative = inhibition [4]
inactive: Potency [1] | Potency [2] | Potency [3] | Potency [5]

CS(=O)(=O)c1ccc([C@@H](O)[C@@H](COC(=O)CN)NC(=O)C(Cl)Cl)cc1
inactive: Potency [1] | Potency [2] | Potency [3] | Potency [6]

C=C/C=C\CC1=C(C)[C@@H](OC(=O)[C@H]2[C@H](C=C(C)C)C2(C)C)CC1=O
inactive: Potency [1] | Potency [2] | Potency [3] | Potency [5] | Potency [8]

CC=CC1=C(C(=O)O)N2C(=O)[C@@H](NC(=O)[C@H](N)c3ccc(O)cc3)[C@H]2SC1
inactive: Potency [1] | Potency [2] | Potency [3] | Potency [5] | Potency [4]

N[C@@H]1CCCCN(c2c(F)cc3c(=O)c(C(=O)O)cn(C4CC4)c3c2Cl)C1
-8.2%: activity change, negative = inhibition [4]
inactive: Potency [1] | Potency [2] | Potency [3] | Potency [5]

CC(C)CCCC(C)NC(C)C (stereo not drawn)
inactive: Potency [1] | Potency [2] | Potency [3] | Potency [6]

O[C@@H]([C@H](O)[C@@H](O)CBr)[C@@H](O)CBr
inactive: outcome [10] | Potency [1] | Potency [2] | Potency [3] | Potency [5] | Potency [4]

CN1CCN(CCCN2c3ccccc3Sc3ccccc32)CC1
active: Potency [1] 28.2 µM | Potency [2] 31.6 µM | Potency [3] 31.6 µM | Potency [4] 31.6 µM

O=C(O)CC(O)CC(O)/C=C/c1c(C2CC2)nc2ccccc2c1-c1ccc(F)cc1 (stereo not drawn)
inactive: Potency [1] | Potency [2] | Potency [3] | Potency [4]

CC=CC1C(C(=O)OCc2c(F)c(F)c(COC)c(F)c2F)C1(C)C (stereo not drawn)
active: Potency [13] 6.74 µM | Potency [14] 10.7 µM
inactive: Potency [1] | Potency [2] | Potency [3] | Potency [6]

CCOC(=O)Cc1ccc(-c2ccccc2)cc1
inactive: Potency [1] | Potency [2] | Potency [5] | Potency [6]
